Laboratory results published in PubChem BioAssay (NCI).
This is part of a sample that, as a whole, favours compounds with a hit. Of some 79,000 tested, about 15% had one in any assay. No stated cut-off is given here; in the data, active means growth inhibition above about 70%; inactive means the rest.

Key:
[1] = NCI Yeast Anticancer Drug Screen. Data for the rad50 strain (AID 155);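 further: 0% = growth of vehicle-only cultures of the same strain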; settings: S. cerevisiae rad50 strain growth inhibition; at 50.0 µM; active compounds read high
In short: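 Genetically altered yeast (DNA repair pathway); compound treatment; growth inhibition vs vehicle ctrl.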

[2] = NCI Yeast Anticancer Drug Screen. Data for the mec2-1 strain (AID 157); settings: S. cerevisiae mec2-1 strain, at 50.0 µM, active compounds read high
In short: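 Compounds were applied to mec2-1 yeast cells. Their growth was then compared with that of vehicle-treated cultures to give growth inhibition.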

[3] = NCI Yeast Anticancer Drug Screen. Data for the sgs1 mgt1 strain (AID 161);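 further: 0% = growth of cultures given vehicle only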; settings: S. cerevisiae sgs1 mgt1 strain, at 50.0 µM, active compounds read high
In short: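 Yeast cells carrying a defined DNA-repair defect were exposed to test compounds. Growth inhibition was measured relative to vehicle-treated controls.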

[4] = NCI Yeast Anticancer Drug Screen. Data for the cln2 rad14 strain (AID 165);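 further: 0% = growth equal to vehicle treated cultures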; settings: S. cerevisiae cln2 rad14 strain, at 50.0 µM, active compounds read high
In short: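 Strain: cln2 rad14 yeast, altered in cell cycle control and DNA damage repair. Read-out: growth inhibition vs vehicle.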

[5] = NCI Yeast Anticancer Drug Screen. Data for the bub3 strain (AID 167); settings: S. cerevisiae bub3 mutant strain, at 50.0 µM, active compounds read high
In short: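 Yeast carrying a defined mutation is treated with each compound, and growth is compared with that of vehicle-exposed cells to give inhibition.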

[6] = NCI Yeast Anticancer Drug Screen. Data for the mlh1 rad18 strain (AID 175); settings: S. cerevisiae mlh1 rad18 strain growth inhibition; at 50.0 µM; active compounds read high
In short: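 A repair-deficient yeast strain is exposed to test compound, and growth is scored relative to vehicle-treated controls.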

Measured: growth inhibition

COC(OC)c1cccnc1C
inactive: [1] -25.6% | [2] 16.8% | [3] -25.1% | [4] 6.65% | [5] -23.5% | [6] 7.7%

COC(=O)C(Cc1c[nH]c2ccccc12)NP(=O)(O)OCC1OC(n2cc(Br)c(=O)[nH]c2=O)CC1O (centres undefined)
inactive: [1] -34.8% | [2] -15.4% | [3] -9.25% | [4] -12% | [5] -16.3% | [6] -10.1%

O=C1C(N=Nc2ccccc2)Sc2nc3ccccc3n21 (centres undefined)
inactive: [1] -16.1% | [2] -3.2% | [3] 2.85% | [4] -52% | [5] 4.5% | [6] -9.1%

O=c1[nH]c(=O)c2nccnc2[nH]1
inactive: [1] 9.1% | [2] -0.6% | [3] -10.7% | [4] 0.75% | [5] 5% | [6] 5.1%

COC(=O)CCCc1c[nH]c2ccccc12
inactive: [1] 7.2% | [2] -9.8% | [3] -3.9% | [4] -0.95% | [5] 14.2% | [6] -1.05%

COC(=O)c1ccccc1C1CN=NC12Cc1c(C)cccc1C2=O (centres undefined)
inactive: [1] -2.25% | [2] 6% | [3] -5% | [4] -7.1% | [5] 13.8% | [6] -13.7%

COc1cccc(/C=C/c2cc3c(cc2Br)OCO3)c1
inactive: [1] 3.3% | [2] -3.35% | [3] 2.55% | [4] 3.65% | [5] 1.9% | [6] -6.3%

O=c1[nH]c2ccccc2c(O)c1/C=N/C(=S)NC1CCCCC1
inactive: [1] -14.6% | [2] -36.3% | [3] -7.55% | [4] 14.9% | [5] 3.45% | [6] 9.25%

COc1c(NC(=O)Nc2ccc(F)c([N+](=O)[O-])c2)cccc1[N+](=O)[O-]
inactive: [1] 7.85% | [2] 22.1% | [3] 10% | [4] 2.8% | [5] 20.1% | [6] 27.8%

Cc1cccc(NC(=O)c2cccc([N+](=O)[O-])c2O)c1C
inactive: [1] 3.1% | [2] 9.05% | [3] 14.2% | [4] 11.8% | [5] -2.7% | [6] -87%

CC(C)=Nn1cnc(C(=N)C#N)c1N
inactive: [1] 22.9% | [2] 3.5% | [3] -0.9% | [4] 14.5% | [5] 4.8% | [6] -7.45%

COc1cccc(NC(=O)N/C(=C/c2ccc(N(CCC#N)CCC#N)cc2)NC(=O)c2cc([N+](=O)[O-])ccc2Cl)c1
inactive: [1] 30.8% | [2] 16% | [3] -3.15% | [4] -10.1% | [5] -6.8% | [6] 36.5%

CCc1c(O)cc(=O)oc1-c1ccc(OC)c(OC)c1
inactive: [1] 21% | [2] -16.2% | [3] 2.15% | [4] 6.05% | [5] -6.9% | [6] -26.6%

CC1(C)CC(=O)C(C(c2ccccc2)C2C(=O)CC(C)(C)CC2=O)C(=O)C1
inactive: [1] 4% | [2] -8.9% | [3] 1.8% | [4] 2.6% | [5] 6.5% | [6] 7%

O=C(NNC(=S)Nc1ccccc1)c1nsc2ccccc12
inactive: [1] 43.5% | [2] 12.2% | [3] 35% | [4] 29.4% | [5] 28% | [6] 23.4%

COc1nc2c(c(O)c(C)c(=O)n2OC2OC(COC(C)=O)C(OC(C)=O)C(OC(C)=O)C2OC(C)=O)c(=O)n1C (centres undefined)
inactive: [1] -2.1% | [2] -15.8% | [3] 7.95% | [4] -7.75% | [5] 0.45% | [6] 2.3%

O=C(Nc1ccccc1F)c1c(O)nc2sccn2c1=O
inactive: [1] 50.4% | [2] -2.8% | [3] 38.5% | [4] -4.15% | [5] 38.1% | [6] 34%

COC(=O)C12CCC(C(=O)OC)(CC1)n1c(=O)n(-c3ccccc3)c(=O)n12
inactive: [1] -4.8% | [2] -5.15% | [3] -7.7% | [4] -16.8% | [5] -1.85% | [6] -7.15%

Cc1ccc(C)c(NC(=O)C(=O)C(C(=O)c2ccc3ccccc3c2)C2OC(=O)c3ccccc32)c1 (centres undefined)
inactive: [1] 23.9% | [2] 15.8% | [3] 35.9% | [4] 23.5% | [5] 4.15% | [6] 13.7%

Cc1ccc(N=CC=C2C=CN(O)C=C2)nc1
inactive: [1] -8% | [2] -10.9% | [3] -0.85% | [4] -19.2% | [5] -19.1% | [6] -10.5%

O/N=C1/COC(C(F)(F)F)(C(F)(F)F)C1
inactive: [1] -14.3% | [2] -25.4% | [3] -16.9% | [4] -38.2% | [5] -5.7% | [6] -45.5%

CCC(C)(CC)OC(=O)c1ccc([N+](=O)[O-])cc1
inactive: [1] -0.35% | [2] -0.45% | [3] 5.05% | [4] -7.4% | [5] 2.85% | [6] 43.3%

CC(C#N)(Nc1ccccc1)c1ccccc1 (centres undefined)
inactive: [1] 0.6% | [2] 6.75% | [3] 6.9% | [4] -32.6% | [5] -10.7% | [6] -6.4%

N#Cc1nc(-c2ccccc2)c(-c2ccccc2)nc1C#N
inactive: [1] 3.15% | [2] 9.8% | [3] 0.6% | [4] -7.05% | [5] 13.9% | [6] -0.6%

Clc1ccc2cc(Cl)c3ccccc3c2c1
inactive: [1] -17.4% | [2] -24.4% | [3] -16.4% | [4] -20.9% | [5] 4.25% | [6] -0.05%

O=Cc1cccc2[nH]ccc12
inactive: [1] 5.9% | [2] -7.95% | [3] 13% | [4] -4.6% | [5] 7.85% | [6] 3.25%

CCc1onc(-c2noc(CC)c2C)c1C
inactive: [1] -5.35% | [2] 6.5% | [3] 0.25% | [4] -9.35% | [5] -1.5% | [6] 12.3%

O=CC(NC(=O)OCc1ccccc1)C(O)C(O)C(O)CO (centres undefined)
inactive: [1] -15.3% | [2] 2.7% | [3] 1.75% | [4] -6.3% | [5] -15.9% | [6] -16.9%

CCOC(=O)c1ccc(Cl)cc1
inactive: [1] -14% | [2] -16.8% | [3] -25.1% | [4] -23.8% | [5] -30.8% | [6] -25.1%

O=[N+]([O-])c1ccc(C=C2C=c3ccccc3=C2)cc1
inactive: [1] 5.8% | [2] 1.1% | [3] -14.4% | [4] -28.9% | [5] 5.3% | [6] 7.3%

O=[N+]([O-])c1ccc(C[N+]2(CCC[N+]3(Cc4ccc([N+](=O)[O-])cc4)CCCC3)CCCC2)cc1
inactive: [1] -1.6% | [2] -18.2% | [3] -2.1% | [4] 10.7% | [5] 8.75% | [6] 2.3%

O=[N+]([O-])c1cccc(C2CC(c3ccccc3)=NN2c2ccccc2)c1 (centres undefined)
inactive: [1] 2.9% | [2] -2.05% | [3] 0.25% | [4] -9.4% | [5] 10.4% | [6] -7.3%

Cc1cccc(C)c1NC(=O)C(=O)CC(=O)CO
inactive: [1] -9.45% | [2] -18.3% | [3] 14.1% | [4] 10.8% | [5] 21% | [6] -6.25%

CN(C)c1ccc(/C=N/NC(=O)c2ccccc2NC(=O)c2ccccc2)cc1
inactive: [1] -1.65% | [2] -20.3% | [3] -11.6% | [4] -19.8% | [5] 14.9% | [6] 3.4%

O=C1CCC(N2C(=O)C3C4CCC(CC4)C3C2=O)C(=O)N1 (centres undefined)
inactive: [1] 2.75% | [2] -12.9% | [3] -14.9% | [4] -1.65% | [5] -2.65% | [6] -16.2%

CCCCCCn1c(=O)cc2n(c1=O)CCC2
inactive: [1] 30% | [2] 11.3% | [3] 22.1% | [4] 11.1% | [5] 3.5% | [6] -3.4%

CCCCCCCCCOCC(COP(=O)([O-])OCC[N+](C)(C)C)OC (centres undefined)
inactive: [1] 10.2% | [2] 13.3% | [3] 1.4% | [4] -22.4% | [5] -7.75% | [6] 17.5%

COc1cc(CCNC2=CC(=O)c3cccnc3C2=O)ccc1O
inactive: [1] 36.4% | [2] 24.1% | [3] 40.2% | [4] 11.8% | [5] 3.8% | [6] 48.2%

CC(=O)Nc1ccc(S(=O)(=O)NC(=O)NCCC(C)C)cc1
inactive: [1] 1.95% | [2] 2.45% | [3] 9.8% | [4] -20.2% | [5] 8.6% | [6] 7.85%
